Hit rate of the full screen: of about 13,000 compounds, about 3,200 (25%) showed an effect of 50% or more. The list shows a part of the results.
tested on: P. falciparum stage V gametocytes; set-up: BacTiter-Glo ATP luminescence viability of purified stage V gametocytes in 384-well plates, per cent inhibition versus DMSO; conditions: 48 h, 5 µM; inhibitor

Compound | % Inhibition [%]
Cc1c(F)cc(C(=O)NC2CC2)cc1-c1ccc2c(c1)c(C)nn2S(=O)(=O)c1cccs1 [TCMDC-135260] | 59.41
O=C(NCCCCCN1CCC(c2c[nH]c3ccccc23)CC1)Nc1cccc(I)c1 [TCMDC-139201] | 57.32
O=C(Nc1ccc2c(c1)CCC2)N[C@H]1CCN(CCCCCNC(=O)C2CC2c2ccc(Cl)c(Cl)c2)C1 (stereo partly drawn) [TCMDC-136264] | 5.581
COc1ccc2nccc([C@@H](O)CN3CCC(NCc4ccc5c(n4)NCCC5)CC3)c2c1 [TCMDC-141460] | 44.65
CC(C)[C@@H](NC(=O)NC1CCC(CCN2C3CCC2CC(OC(=O)C(CO)c2ccccc2)C3)CC1)C(O)(c1ccccc1)c1ccccc1 (stereo partly shown) [TCMDC-136458] | 45.88
O=[N+]([O-])c1ccc(CNCCCCCCNCc2ccc([N+](=O)[O-])c3ccccc23)c2ccccc12 [TCMDC-137830] | 10.64
Cc1cc(C(=O)CN2C(=O)NC(C)(c3cccc4ccccc34)C2=O)c(C)n1Cc1ccco1 (stereo not drawn) [TCMDC-125264] | 12.34
O=C(Nc1ccc(-c2cccc(-c3nc4ccc(C(F)(F)F)cc4[nH]3)c2)cc1)c1cccnc1 [TCMDC-136926] | 86.45
CCCC(C)Nc1nc(C)cc(N[C@@H](CC(C)C)C(=O)NCCOc2ccccc2)n1 (stereo partly shown) [TCMDC-134898] | -16.46
O=[N+]([O-])c1cccc(-c2nc(-c3ccc(Br)cc3)[nH]c2-c2ccc(Br)cc2)c1 [TCMDC-124605] | -41.82
Cc1cc(=O)c(-c2ccc(Oc3ccc(F)cc3)cc2)c(C)[nH]1 [TCMDC-137535] | 37.78
O=C(N[C@@H](CC1CCCCC1)C(=O)NC1CCCCCC1)c1ccc(O)c(-c2ccc(Cl)c(Cl)c2)c1 [TCMDC-140847] | 37.48
COc1ccc2c(c1)[nH]c1c(/C=C/c3ccc([N+](=O)[O-])cc3)nccc12 [TCMDC-125486] | 8.204
Cc1cc(N[C@@H](Cc2ccccc2)C(=O)Nc2ccccc2)nc(NCCc2ccccc2)n1 [TCMDC-134777] | 63.66
Cc1cc(OCCCN2CCC(NS(=O)(=O)c3cccc(Br)c3)CC2)c2ccccc2n1 [TCMDC-136279] | -49.51
O=c1cc(NCCNCc2cccc(-c3ccccc3)c2)[nH]c2ccccc12 [TCMDC-139376] | 20.69
CC(C)Oc1ccc2c(c1)OC(c1ccccc1)(C(F)(F)F)NC2=O (stereo not shown) [TCMDC-123633] | 28.56
COCCn1c(Sc2ccc(C#N)c([N+](=O)[O-])c2)nnc1-c1ccc(N(C)C)cc1 [TCMDC-135613] | 43.33
CCCCCCc1cc(O)c2c3c(c(=O)oc2c1)CCN(C)C3 [TCMDC-124193] | 9.848
O=C(Nc1cccc(CN2CCCN(CC3CCCCC3)CC2)c1)c1ccc(Cl)c(Cl)c1 [TCMDC-141818] | -34.63

Compound | % Inhibition [%]
CN(C)CCn1cc(C(=O)c2cc(Cl)ccc2O)cc1-c1nc2ccccc2c(=O)[nH]1 [TCMDC-125021] | -20.22
CCc1cc(-c2onc(C)c2-c2cc3ccccc3o2)c(O)cc1OC [TCMDC-125148] | 5.13
c1ccc(CNCc2cccc(-c3cccc(-c4nc5ccccc5[nH]4)c3)c2)cc1 [TCMDC-132698] | -20.89
CC(C)(C)OC(=O)Nc1cccc(-c2csc(N=C(N)N)n2)c1 [TCMDC-139458] | -7.948
CC(=O)N(C)c1cccc(CNc2cc(C)nc(Nc3ccc(C)cc3)n2)c1 [TCMDC-134005] | 7.958
CC(=O)N1N=C(c2cccs2)Sc2c1nc(-c1ccc(Cl)cc1)n2C(C)=O [TCMDC-124898] | 78.97
Cn1nc(-c2ccc(CNC3CCc4ccccc43)cc2)c2cnc(NCCN3CCCC3)nc21 (stereo not shown) [TCMDC-135033] | 65.68
COc1cc(C2CCN(CCCCNC(=O)c3ccc(NC(=O)c4cc(C(F)(F)F)cc(C(F)(F)F)c4)cc3)CC2)ccc1OC(C)C [TCMDC-138285] | 55.31
Cn1cc(C2CCN(CCCCNC(=O)c3ccc(-c4ccc(C(F)(F)F)cc4)c(CO)c3)CC2)c2ccccc21 [TCMDC-138748] | 65.02
CC(C)Oc1ccc(N2CCN(CCCCNC(=O)c3ccc(NC(=O)c4ccc(Cl)cc4)cc3)CC2)c(OC(C)C)c1 [TCMDC-138245] | -2.12
COc1ccc(-c2ccc(NC(=O)c3ccc(C#N)cc3)cc2)cc1CN(C)CCO [TCMDC-132521] | 28.66
O=c1cc(NCCCNC2CCOc3c(Cl)cc(Cl)cc32)[nH]c2ccccc12 (stereo not drawn) [TCMDC-139477] | 33.79
CS(=O)(=O)Nc1cccc(-c2cnc3[nH]cc(-c4cccc(CN)c4)c3c2)c1 [TCMDC-136219] | 26.05
O=C(Nc1ccc(OC2CCN(Cc3ccc(F)cc3)CC2)c(Cl)c1)c1ccco1 [TCMDC-133750] | 24.88
Cc1cc(N[C@@H](Cc2ccccc2)C(=O)NCc2cccc(F)c2)nc(NCCOc2ccccc2)n1 [TCMDC-134756] | 40.03
O=C(/C=C/c1ccc(Cl)c(Cl)c1)NCCCCCN1CCCN(C(=S)Nc2ccc(Cl)cc2)CC1 [TCMDC-135893] | 2.458
CCOC(=O)c1ccc(NC(=O)NCCCC2CCCN(CCCCCNC(=O)/C=C/c3ccc(Cl)c(Cl)c3)C2)cc1 (stereo not shown) [TCMDC-139516] | 55.81
CC(C)N1CCN(C(CN2CCN(CCCOc3ccc4ccccc4c3)CC2)c2ccc(F)cc2)CC1 (stereo not shown) [TCMDC-135495] | 83.07
Cc1ccccc1CNc1noc(-c2c(F)cccc2Cl)n1 [TCMDC-133373] | 21.36
COc1ccc(N2CCN(CCCCNC(=O)c3ccc(NC(=O)c4cc(Cl)cc(Cl)c4)cc3)CC2)c(OC)c1 [TCMDC-138158] | -3.672
